Source: PubChem BioAssay
Mtb betalactam: beta-lactam sensitization of Mtb H37Rv | M. tuberculosis H37Rv growth with meropenem, percent inhibition | 0.27% of 330,000 active | inhibition, % at 25 µM;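 also: growth measured after seven days incubation then overnight dye step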
Rv3671c protease: inhibits the M. tuberculosis serine protease Rv3671c. P9WHR9. inhibition, % at 5.96 µM. 0.048% of 320,000 active; in the data active = inhibition above about 38%;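 also: extracellular domain of Rv3671c used as enzyme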
GDH-TPI inh: counter-screen for M. tuberculosis FBA inhibitors: GDH-TPI coupled enzymes; GDH-TPI coupled enzyme counterscreen, NADH absorbance; 1.2% of 360,000 active; inhibition, % at 4.8 µM; in the data active = inhibition above about 30%
UGM FP inh: blocks M. tuberculosis UGM enzyme. P9WIQ1. inhibition, % at 10 µM. 0.06% of 320,000 active. purified UGM, fluorescence polarization probe displacement. AID 504406; in the data active = inhibition above about 10%, passing the limit was not always enough; inconclusive = no clear call, values can overlap the other calls
RecA intein inh: blocks M. tuberculosis RecA intein splicing; P9WHJ3; cell-free RecA intein splicing, fluorescence; inhibition, % (no concentration beside the values); 0.75% of 290,000 active; in the data active = inhibition above about 30%; inconclusive = no clear call, values can overlap the other calls
Mtb FBA inh: Mtb fructose-bisphosphate aldolase inhibition. 2.3% of 360,000 active. inhibition, % at 1 µM. AID 588726. purified M. tuberculosis FBA, fluorescence read-out. P9WQA3; in the data active = inhibition above about 27%
GFP chromo cs: counter-screen: blocks GFP chromophore formation | cell-free GFP chromophore formation, fluorescence | 83% of 2,100 active | EC50, µM | shares compounds with RecA intein inh | AID 434968
Each line names hits and unclear results; the compound was inactive in the other large screens (follow-up assays come after a bar, where shown). Compounds with a hit are over-represented: about 4% of the library has one in this group of screens. Unless noted, no rule for the calls is given here.

O=C(NNC(=O)c1ccc(Br)o1)c1csc(N2CCOCC2)n1	none (no result: RecA intein inh)
CN(CC(=O)Nc1ccc(OC(F)(F)F)cc1)S(=O)(=O)c1cnc[nH]1	none
O=C(O)C1Cc2ccccc2CN1C(=O)CSc1nnc2ccccn12 (stereo unspecified)	none
CN(CC(=O)Nc1cccc(F)c1)C(=O)COc1cccc2c1OC(C)(C)C2	none
COc1ccc(C(C(=O)NC2CCCCC2)N(C(=O)CCl)c2ccc(Cl)cc2)cc1 (stereo unspecified)	RecA intein inh 67 | GFP chromo cs inconclusive
CC(C)(C)c1ccc(C(=O)N2CCC2(C)C(=O)Nc2cccc(C#N)c2)cc1 (stereo unspecified)	none (no result: Mtb betalactam, Rv3671c protease, UGM FP inh, RecA intein inh)
CN(Cc1ccccc1)C(=O)c1[nH]cnc1C(=O)Nc1ccc(Br)cc1F	none (no result: Mtb betalactam, Rv3671c protease, UGM FP inh, RecA intein inh)
Cn1nc(-c2ccccn2)nc2c(=O)n(C)c(=O)nc1-2	RecA intein inh 95 | GFP chromo cs 0.41
CCOC(=O)Cc1[nH]nc2c1C(c1cccc(OC)c1OC)C(C#N)=C(N)O2 (stereo unspecified)	RecA intein inh 45 | GFP chromo cs inactive
CC1=NN(c2ccc(C(=O)O)cc2)C(=O)/C1=C\c1ccc(OC(=O)c2cccs2)cc1	RecA intein inh 93 | GFP chromo cs 2.6
Cc1nc(N(C)C2CCCCC2)c2nnn(Cc3ccc(F)cc3)c2n1	none (no result: Mtb betalactam, Rv3671c protease, UGM FP inh, RecA intein inh)
CN(C)c1nc(N)nc2c1ncn2C1OC(CO)CC1O (stereo unspecified)	none (no result: Mtb betalactam, Rv3671c protease, GDH-TPI inh, UGM FP inh, RecA intein inh)
CC1(C)C=C2C(=NN(c3ccccc3)C(N)=C2C#N)CO1	RecA intein inh 90.4 | GFP chromo cs 1.49
CCCCn1c(-c2ccc(Cl)cc2)nc2c(=O)n(C)c(=O)[nH]c21	none (no result: Mtb betalactam, Rv3671c protease, UGM FP inh, RecA intein inh)
CN(C)C(C(=O)NC1CCCCC1)c1ccc(Cl)cc1 (stereo unspecified)	none
CCCC(C)c1nnc(NC(=O)C2CC(=O)N(CCc3ccc(F)cc3)C2)s1 (stereo unspecified)	none
COc1cc(C(c2c(C)[nH][nH]c2=O)c2c(C)[nH][nH]c2=O)cc([N+](=O)[O-])c1O	RecA intein inh 97.2 | GFP chromo cs 0.446
CN(CC(=O)NCC(=O)Nc1ccc(F)c(F)c1F)C1CCS(=O)(=O)C1 (stereo unspecified)	none (no result: RecA intein inh)
COCCOC(=O)C1=C(C)N=C2SCCC(=O)N2C1c1ccc(OC(=O)c2ccco2)cc1 (stereo unspecified)	RecA intein inh 33 | GFP chromo cs inactive
O=C(CN1CCCCC1)Nc1nnc(-c2ccccc2)s1	none
COc1cccc(/C=C(\C)C(=O)c2c(C)cc(C)[nH]c2=O)c1OC	none
CCC(CC)c1nnc(NC(=O)CSCC(=O)Nc2cc(C)on2)s1	none
COc1cc(/C=C/CN2CCC(C(=O)NC(c3ccc(F)cc3)c3ccc4ccccc4n3)CC2)ccc1OC(C)=O (stereo unspecified)	none (no result: Mtb betalactam, Rv3671c protease, UGM FP inh, RecA intein inh)
O=C(Nc1ccccc1N1CCOCC1)C1CCCO1 (stereo unspecified)	none (no result: RecA intein inh)
CC(C)Sc1nnc(NC(=O)c2ccco2)s1	none
COc1ccccc1NC1=C(N2CCCCC2)C(=O)c2ccccc2C1=O	RecA intein inh 79 | GFP chromo cs 17
CCCc1[nH]nc2c1C(CCc1ccccc1)C(C#N)=C(N)O2 (stereo unspecified)	RecA intein inh 55 | GFP chromo cs 22
COc1ccc(-c2c(C(F)(F)F)oc3c(CN4CCN(C)CC4)c(O)ccc3c2=O)cc1	none
CCOc1ccc(Cl)cc1C(c1c(C)[nH][nH]c1=O)c1c(C)[nH][nH]c1=O	RecA intein inh 97.4 (no result: Rv3671c protease) | GFP chromo cs 0.916
Cc1ccc2c(c1)-c1c(ssc1=S)C(C)(C)N2C(=O)CSc1nncn1C	RecA intein inh 47.3 | GFP chromo cs 12.9
Cn1c(=O)c([N+](=O)[O-])c(Cl)c2ccccc21	RecA intein inh 56 (no result: Mtb betalactam, Rv3671c protease, UGM FP inh) | GFP chromo cs 11
CCOC(=O)CN(c1sc(C)c(C)c1C(=O)OCC)S(=O)(=O)c1ccc(C)cc1	none (no result: Mtb betalactam, Rv3671c protease, UGM FP inh, RecA intein inh)
COc1cc(OC)cc(C(=O)N2CCN(C(=O)c3cccnc3)CC2)c1	none
COc1ccc(/C=C2/C(=O)N(c3ccccc3)N=C2C)cc1Br	RecA intein inh 45.1 | GFP chromo cs 8.04
O=C(CCc1ccc(S(=O)(=O)N2CCOCC2)cc1)Nc1ccc(F)cc1[N+](=O)[O-]	none (no result: RecA intein inh)
CS(=O)(=O)c1nc(-c2ccco2)cc(C(F)(F)F)n1	RecA intein inh 40 (no result: GDH-TPI inh, Mtb FBA inh) | GFP chromo cs inactive
O=C(CCl)N1CCCC1c1ccc2c(c1)OCCO2 (stereo unspecified)	RecA intein inh 73.6 | GFP chromo cs 33
COc1cccc(NC(=O)CSc2c3c(nc4ccccc24)CCCC3)c1	RecA intein inh 69.8 | GFP chromo cs 24.3
COc1ccc(-c2cc(=O)n(CCC#N)[nH]2)cc1	RecA intein inh 96.7 | GFP chromo cs 2.01
C/C(CC(=O)Nc1ccccn1)=N\NC(=O)Cc1cccc2ccccc12	RecA intein inh 87 | GFP chromo cs 8.6
O=C(COc1ccccc1Cl)Nc1ccc2[nH]c(=O)[nH]c2c1	none (no result: Mtb betalactam, Rv3671c protease, UGM FP inh, RecA intein inh)
O=C(C(=O)N1CCN(c2ccccc2F)CC1)c1cn(CC(=O)N2CCCC2)c2ccccc12	none (no result: Mtb betalactam, Rv3671c protease, UGM FP inh, RecA intein inh)
COc1cccc(N(C(=O)CCl)C(C(=O)NCCc2ccccc2)c2cccs2)c1 (stereo unspecified)	RecA intein inh 73 | GFP chromo cs 3.3
CC(CCCN(C)C)C(Cc1ccccc1)c1ccccc1 (stereo unspecified)	none
O=C1C(Cl)=C(Nc2ccc3cn[nH]c3c2)C(=O)c2ccccc21	RecA intein inh 89.5 | GFP chromo cs 1.52
Cc1cccc(NC2=C(NC(=O)c3ccccc3)C(=O)c3ccccc3C2=O)c1	RecA intein inh 72.0 | GFP chromo cs 6.53
Cc1ccccc1N1C(=O)c2ccccc2C1Nc1cccnc1 (stereo unspecified)	RecA intein inh 33.2 | GFP chromo cs inactive
COc1ccc(C(=O)C2C(c3ccc(-c4ccccc4[N+](=O)[O-])o3)NC(=O)NC2(O)C(F)(F)F)cc1 (stereo unspecified)	RecA intein inh 64 | GFP chromo cs 32
O=C(CCN1C(=O)/C(=C/c2cccs2)SC1=S)Nc1cccc(O)c1	RecA intein inh 36.2 | GFP chromo cs inactive
CN(C(=O)c1cccc(C#CC(C)(C)O)c1)C1CCCN(Cc2ccccc2F)C1 (stereo unspecified)	none
COc1ccc(N2C(=O)CC(N(CCc3ccccc3)C(=O)/C=C/C(=O)O)C2=O)cc1 (stereo unspecified)	none | GFP chromo cs inactive
CCOc1cc(/C=C2\C(=O)N(c3ccc(C(N)=O)cc3)N=C2C)ccc1OC(=O)c1cccs1	RecA intein inh 94 | GFP chromo cs 3.3
CC(C)OCCCn1c(SCC(=O)Nc2ccccc2C(F)(F)F)nc2nccnc2c1=O	none
C=CCSC(=C(C#N)C#N)c1cc2c([nH]1)CCCC2	RecA intein inh 70.3 | GFP chromo cs 16.9
N/C(=N\OC(=O)c1ccccc1)c1ccn[nH]1	none
COC(=O)c1c(NC(=O)/C=C/C(=O)O)sc(Cc2ccccc2)c1C	RecA intein inh 51.1 | GFP chromo cs 24.3
